# According to ChEMBL document CHEMBL1961873, “Compounds: GSK PKIS; Assays: Nanosyn kinase panel” (2012):
# Key:
# [1] = target: T1, 3-phosphoinositide-dependent protein kinase 1 (Homo sapiens) (UniProt O15530); settings: at 0.1 µM;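 further: values are mean inhibition of PDK1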
# T1 sequence (whole entry): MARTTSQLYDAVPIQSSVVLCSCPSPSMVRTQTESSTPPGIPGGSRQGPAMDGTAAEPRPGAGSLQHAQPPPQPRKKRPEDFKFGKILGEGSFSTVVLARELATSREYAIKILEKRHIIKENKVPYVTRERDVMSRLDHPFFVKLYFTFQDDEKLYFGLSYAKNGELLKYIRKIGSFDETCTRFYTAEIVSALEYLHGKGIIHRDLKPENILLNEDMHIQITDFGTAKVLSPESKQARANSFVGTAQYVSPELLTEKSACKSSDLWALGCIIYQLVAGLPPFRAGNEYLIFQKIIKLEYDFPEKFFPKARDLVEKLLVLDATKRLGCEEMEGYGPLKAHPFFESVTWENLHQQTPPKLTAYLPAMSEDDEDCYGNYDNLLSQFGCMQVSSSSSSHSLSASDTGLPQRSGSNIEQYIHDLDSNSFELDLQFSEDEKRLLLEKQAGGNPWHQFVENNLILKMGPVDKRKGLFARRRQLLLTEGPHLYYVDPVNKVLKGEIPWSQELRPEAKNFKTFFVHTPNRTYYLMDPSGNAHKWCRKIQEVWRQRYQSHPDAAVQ
# [2] = target: cAMP-dependent protein kinase catalytic subunit alpha (Homo sapiens) (UniProt P17612); settings: at 0.1 µM
# [3] = target: cAMP-dependent protein kinase catalytic subunit alpha (Homo sapiens) (UniProt P17612); settings: at 1 µM
# [4] = target: Protein kinase C alpha type (Homo sapiens) (UniProt P17252); settings: at 0.1 µM
# [5] = target: Protein kinase C alpha type (Homo sapiens) (UniProt P17252); settings: at 1 µM
# [6] = target: Protein kinase C beta type (Homo sapiens) (UniProt P05771); settings: at 0.1 µM
# [7] = target: Protein kinase C beta type (Homo sapiens) (UniProt P05771); settings: at 1 µM
# [8] = target: Protein kinase C eta type (Homo sapiens) (UniProt P24723); settings: at 0.1 µM
# [9] = target: Protein kinase C eta type (Homo sapiens) (UniProt P24723); settings: at 1 µM
# [10] = target: Protein kinase C gamma type (Homo sapiens) (UniProt P05129); settings: at 0.1 µM
# [11] = target: Protein kinase C gamma type (Homo sapiens) (UniProt P05129); settings: at 1 µM
# [12] = target: T2, Protein kinase C iota type (Homo sapiens) (UniProt P41743); settings: at 0.1 µM
# T2 sequence (whole entry): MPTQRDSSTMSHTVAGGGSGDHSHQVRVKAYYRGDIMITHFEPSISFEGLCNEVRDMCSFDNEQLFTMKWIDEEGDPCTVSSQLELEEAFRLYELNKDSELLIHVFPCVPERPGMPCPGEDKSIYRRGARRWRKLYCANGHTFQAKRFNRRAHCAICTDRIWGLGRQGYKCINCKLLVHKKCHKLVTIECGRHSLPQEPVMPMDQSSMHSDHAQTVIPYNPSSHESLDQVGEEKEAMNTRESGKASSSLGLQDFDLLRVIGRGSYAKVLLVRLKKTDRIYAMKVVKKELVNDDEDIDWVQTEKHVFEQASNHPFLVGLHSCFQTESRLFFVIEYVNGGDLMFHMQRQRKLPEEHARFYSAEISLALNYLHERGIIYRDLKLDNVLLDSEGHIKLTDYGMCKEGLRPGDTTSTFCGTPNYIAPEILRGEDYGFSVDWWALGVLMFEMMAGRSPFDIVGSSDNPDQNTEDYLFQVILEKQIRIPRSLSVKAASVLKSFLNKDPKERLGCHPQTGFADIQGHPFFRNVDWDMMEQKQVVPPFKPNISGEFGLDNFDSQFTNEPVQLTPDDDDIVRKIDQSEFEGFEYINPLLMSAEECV
# [13] = target: T2, Protein kinase C iota type (Homo sapiens); settings: at 1 µM
# [14] = target: Protein kinase C theta type (Homo sapiens) (UniProt Q04759); settings: at 0.1 µM
# [15] = target: Protein kinase C theta type (Homo sapiens) (UniProt Q04759); settings: at 1 µM
# [16] = target: Protein kinase C beta type (Homo sapiens) (UniProt P05771); settings: at 0.1 µM; remark: listed apart in the source
# [17] = target: Protein kinase C beta type (Homo sapiens) (UniProt P05771); settings: at 1 µM; remark: listed apart in the source
# [18] = target: T3, Serine/threonine-protein kinase D1 (Homo sapiens) (UniProt Q15139); settings: at 0.1 µM
# T3 sequence (whole entry): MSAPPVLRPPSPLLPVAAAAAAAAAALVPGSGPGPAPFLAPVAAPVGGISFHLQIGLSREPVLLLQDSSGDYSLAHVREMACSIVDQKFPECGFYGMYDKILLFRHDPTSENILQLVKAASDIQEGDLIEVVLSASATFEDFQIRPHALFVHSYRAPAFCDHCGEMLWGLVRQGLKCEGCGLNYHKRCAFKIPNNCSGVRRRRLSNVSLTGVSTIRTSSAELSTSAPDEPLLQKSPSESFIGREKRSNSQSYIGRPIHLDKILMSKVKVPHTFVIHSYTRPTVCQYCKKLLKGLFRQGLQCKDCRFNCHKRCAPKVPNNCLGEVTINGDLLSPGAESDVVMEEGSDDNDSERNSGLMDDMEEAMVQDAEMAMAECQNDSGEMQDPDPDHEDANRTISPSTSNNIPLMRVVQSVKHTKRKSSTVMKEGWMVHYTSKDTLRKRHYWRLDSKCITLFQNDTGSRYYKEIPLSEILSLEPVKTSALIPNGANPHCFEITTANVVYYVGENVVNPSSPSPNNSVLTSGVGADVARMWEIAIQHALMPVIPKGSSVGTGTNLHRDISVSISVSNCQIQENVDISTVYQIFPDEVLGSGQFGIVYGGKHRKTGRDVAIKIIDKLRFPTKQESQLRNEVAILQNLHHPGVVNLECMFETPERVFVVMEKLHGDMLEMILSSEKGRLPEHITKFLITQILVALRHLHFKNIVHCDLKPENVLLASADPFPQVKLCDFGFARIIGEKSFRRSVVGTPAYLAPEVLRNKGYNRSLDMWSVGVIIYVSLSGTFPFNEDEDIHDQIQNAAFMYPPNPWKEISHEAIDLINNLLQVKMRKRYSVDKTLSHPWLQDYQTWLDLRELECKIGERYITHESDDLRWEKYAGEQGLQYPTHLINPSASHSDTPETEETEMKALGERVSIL
# [19] = target: T3, Serine/threonine-protein kinase D1 (Homo sapiens); settings: at 1 µM
# [20] = target: T4, Serine/threonine-protein kinase D2 (Homo sapiens) (UniProt Q9BZL6); settings: at 0.1 µM;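 further: reported percent inhibition values are means, part of the GSK PKIS kinase panel screen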
# T4 sequence (whole entry): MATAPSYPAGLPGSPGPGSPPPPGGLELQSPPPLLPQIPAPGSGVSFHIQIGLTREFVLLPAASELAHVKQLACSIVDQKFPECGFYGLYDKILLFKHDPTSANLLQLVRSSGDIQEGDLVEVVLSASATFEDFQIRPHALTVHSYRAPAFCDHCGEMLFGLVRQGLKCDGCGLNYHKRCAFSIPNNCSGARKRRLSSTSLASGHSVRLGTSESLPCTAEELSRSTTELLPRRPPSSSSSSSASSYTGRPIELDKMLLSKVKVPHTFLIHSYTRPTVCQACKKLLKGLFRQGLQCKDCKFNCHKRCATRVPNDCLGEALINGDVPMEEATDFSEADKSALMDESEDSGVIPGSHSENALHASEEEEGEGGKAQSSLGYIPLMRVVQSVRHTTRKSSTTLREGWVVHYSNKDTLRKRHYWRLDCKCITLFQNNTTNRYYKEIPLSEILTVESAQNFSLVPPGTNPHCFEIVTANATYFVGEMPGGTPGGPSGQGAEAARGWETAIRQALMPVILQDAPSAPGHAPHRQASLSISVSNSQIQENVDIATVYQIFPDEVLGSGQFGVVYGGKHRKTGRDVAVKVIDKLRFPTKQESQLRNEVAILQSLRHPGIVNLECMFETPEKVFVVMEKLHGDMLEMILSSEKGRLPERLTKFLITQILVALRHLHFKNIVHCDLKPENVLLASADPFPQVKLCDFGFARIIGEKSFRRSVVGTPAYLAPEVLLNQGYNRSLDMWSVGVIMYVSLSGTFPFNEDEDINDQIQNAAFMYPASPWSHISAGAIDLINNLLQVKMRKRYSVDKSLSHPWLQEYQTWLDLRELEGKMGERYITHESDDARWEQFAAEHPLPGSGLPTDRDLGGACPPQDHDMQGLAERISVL
# Protein kinase C theta type (Homo sapiens), sequence (Q04759 whole entry, looked up): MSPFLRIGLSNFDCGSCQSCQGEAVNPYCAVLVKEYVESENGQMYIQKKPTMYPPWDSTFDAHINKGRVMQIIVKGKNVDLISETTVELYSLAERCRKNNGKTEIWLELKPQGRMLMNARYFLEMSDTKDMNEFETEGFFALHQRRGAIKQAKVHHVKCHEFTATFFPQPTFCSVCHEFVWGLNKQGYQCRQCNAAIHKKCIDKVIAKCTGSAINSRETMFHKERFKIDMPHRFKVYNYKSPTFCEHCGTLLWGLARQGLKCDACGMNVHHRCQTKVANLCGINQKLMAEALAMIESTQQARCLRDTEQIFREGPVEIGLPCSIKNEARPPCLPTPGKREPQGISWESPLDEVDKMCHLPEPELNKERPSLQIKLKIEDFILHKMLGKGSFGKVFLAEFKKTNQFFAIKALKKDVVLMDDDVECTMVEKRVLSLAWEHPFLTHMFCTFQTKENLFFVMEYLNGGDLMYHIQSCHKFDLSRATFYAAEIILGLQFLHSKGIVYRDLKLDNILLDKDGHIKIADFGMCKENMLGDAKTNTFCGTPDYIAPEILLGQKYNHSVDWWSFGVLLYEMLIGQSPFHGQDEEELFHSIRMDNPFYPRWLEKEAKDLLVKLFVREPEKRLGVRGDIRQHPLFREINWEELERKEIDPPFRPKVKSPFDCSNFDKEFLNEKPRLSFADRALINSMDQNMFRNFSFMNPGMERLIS
# Protein kinase C beta type (Homo sapiens), sequence (P05771 2-671 limits assumed): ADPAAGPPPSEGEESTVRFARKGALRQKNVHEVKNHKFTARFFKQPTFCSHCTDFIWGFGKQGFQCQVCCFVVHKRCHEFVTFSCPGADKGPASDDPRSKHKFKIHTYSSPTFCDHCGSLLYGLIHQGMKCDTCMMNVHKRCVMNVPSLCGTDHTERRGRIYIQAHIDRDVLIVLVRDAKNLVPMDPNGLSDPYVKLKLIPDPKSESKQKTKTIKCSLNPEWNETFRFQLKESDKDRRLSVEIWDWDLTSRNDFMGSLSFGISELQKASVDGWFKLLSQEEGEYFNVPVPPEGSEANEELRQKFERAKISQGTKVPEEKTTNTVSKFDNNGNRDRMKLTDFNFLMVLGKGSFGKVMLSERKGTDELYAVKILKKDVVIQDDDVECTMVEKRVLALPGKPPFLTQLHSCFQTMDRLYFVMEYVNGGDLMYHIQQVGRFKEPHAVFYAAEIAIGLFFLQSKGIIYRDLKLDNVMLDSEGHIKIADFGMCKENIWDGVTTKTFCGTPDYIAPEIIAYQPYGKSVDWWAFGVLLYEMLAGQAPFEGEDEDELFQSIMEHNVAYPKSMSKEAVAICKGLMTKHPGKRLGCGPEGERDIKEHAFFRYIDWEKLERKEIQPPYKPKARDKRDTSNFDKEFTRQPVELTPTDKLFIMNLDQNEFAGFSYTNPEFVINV
# Protein kinase C eta type (Homo sapiens), sequence (P24723 whole entry): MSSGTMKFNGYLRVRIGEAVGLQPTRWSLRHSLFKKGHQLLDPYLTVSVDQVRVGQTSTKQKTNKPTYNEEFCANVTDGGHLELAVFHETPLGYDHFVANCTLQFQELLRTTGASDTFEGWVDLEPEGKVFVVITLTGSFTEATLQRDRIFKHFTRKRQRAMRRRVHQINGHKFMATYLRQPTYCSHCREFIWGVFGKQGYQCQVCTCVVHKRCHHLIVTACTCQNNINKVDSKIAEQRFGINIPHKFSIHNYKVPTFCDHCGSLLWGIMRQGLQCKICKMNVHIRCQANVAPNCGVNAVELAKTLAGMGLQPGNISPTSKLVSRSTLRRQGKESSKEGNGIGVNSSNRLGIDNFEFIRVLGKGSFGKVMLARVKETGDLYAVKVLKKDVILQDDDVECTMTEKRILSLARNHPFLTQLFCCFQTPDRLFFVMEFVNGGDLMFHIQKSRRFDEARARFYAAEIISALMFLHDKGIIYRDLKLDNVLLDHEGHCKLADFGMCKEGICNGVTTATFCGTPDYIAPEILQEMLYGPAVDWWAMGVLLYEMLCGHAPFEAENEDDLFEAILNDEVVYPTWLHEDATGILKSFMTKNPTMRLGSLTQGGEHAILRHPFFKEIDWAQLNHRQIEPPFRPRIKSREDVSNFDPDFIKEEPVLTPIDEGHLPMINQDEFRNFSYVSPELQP
SMILES,inhibition [1] [%],inhibition [2] [%],inhibition [3] [%],inhibition [4] [%],inhibition [5] [%],inhibition [6] [%],inhibition [7] [%],inhibition [8] [%],inhibition [9] [%],inhibition [10] [%],inhibition [11] [%],inhibition [12] [%],inhibition [13] [%],inhibition [14] [%],inhibition [15] [%],inhibition [16] [%],inhibition [17] [%],inhibition [18] [%],inhibition [19] [%],inhibition [20] [%]
COc1cc2ncn(-c3cc(O[C@H](C)c4ccccc4Cl)c(C(N)=O)s3)c2cc1OC,2.16,2.29,1.54,-0.04,0.09,3.14,5.95,4.41,4.05,3.01,4.01,2.97,0.22,3.41,4.9,2.75,3.52,1.04,3.84,2.69
COc1cc2ncn(-c3cc(OCc4ccccc4C(F)(F)F)c(C(N)=O)s3)c2cc1OC,0.58,-1.97,-1.35,-3.16,-2.48,0.23,0.89,5.48,5.95,-1.78,0.51,3.36,3.32,2.16,3.1,1.23,2,0.73,0.99,1.16
CCn1c(-c2nonc2N)nc2ccncc21,2.45,0.35,1.02,0.39,0.41,-0.82,1.95,1.11,5.32,-2.41,4.26,0.76,1.92,-0.28,0,-0.19,0.57,1.02,3.26,1.34
O=C1NC(=O)C(N2CCc3ccccc32)=C1c1ccc(Cl)cc1,1.64,1.84,1.95,0.86,1.6,-0.46,0.52,0.02,3.59,5.52,2.33,1.4,3.19,2.06,1.93,1.71,1.65,3.74,5.59,4.57
